The text below walks through data of PubChem BioAssay.

A short description of test [1]: anti-His antibody binders, primary screen, artefact control for SMM control protein annotation, biochemical, small-molecule microarray, 635 nm fluorescence (AID 1128).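 Note: score merges feature fluorescence with signal-to-noise for each printed compound spot.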 The settings on record: anti-His Alexa647 antibody binding, higher = more signal.
Test [2] relates to Human papillomavirus type 1a E7 protein (residues 1-88). Put plainly: HPV1a E7 small-molecule binders, primary screen, biochemical, small-molecule microarray, residues 1-88, 635 nm (AID 1129). The settings on record: small-molecule microarray binding, fluorescence 635 nm; higher = more signal.
Test [3] addresses Focal adhesion kinase 1 (Homo sapiens) (UniProt Q05397). Nature of the test: small-molecule microarray binders of FAK, primary screen, biochemical, 635/667 nm fluorescence, BSA, DTT (AID 1130).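 Note: composite of spot emission at 667 nm and signal to noise over triplicate slides.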 The settings on record: PTK2 binding, 635 nm fluorescence, higher = more signal.
Test [4] concerns Fibrinogen (Alexa647-labelled). Nature of the test: fibrinogen binders on compound microarrays, profiling panel, artefact control for SMM control-protein annotation, biochemical, small-molecule microarray, 635/667 nm fluorescence (AID 1131).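 Note: z-score merges 667 nm fluorescence with per-spot signal-to-noise over triplicate slides.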 The settings on record: fibrinogen-A647 binding fluorescence, higher = more signal.
Test [5] addresses Follistatin (Homo sapiens) (UniProt P19883). Put plainly: follistatin binders on small-molecule microarrays, primary screen, biochemical, small-molecule microarray, 635/667 nm fluorescence (AID 1132). The note with it: FST binding, 635 nm fluorescence, higher = more signal.
The target in test [6] is Fibroblast growth factor 2 (Homo sapiens) (UniProt P09038). Put plainly: FGF2 binders on small-molecule microarrays, primary screen, biochemical, small-molecule microarray, 635/667 nm fluorescence (AID 1133). The settings on record: small-molecule microarray binding, FGF2, fluorescence 635/667; higher = more signal.
Chain of Fibroblast growth factor 2 (Homo sapiens) (P09038 whole entry, looked up): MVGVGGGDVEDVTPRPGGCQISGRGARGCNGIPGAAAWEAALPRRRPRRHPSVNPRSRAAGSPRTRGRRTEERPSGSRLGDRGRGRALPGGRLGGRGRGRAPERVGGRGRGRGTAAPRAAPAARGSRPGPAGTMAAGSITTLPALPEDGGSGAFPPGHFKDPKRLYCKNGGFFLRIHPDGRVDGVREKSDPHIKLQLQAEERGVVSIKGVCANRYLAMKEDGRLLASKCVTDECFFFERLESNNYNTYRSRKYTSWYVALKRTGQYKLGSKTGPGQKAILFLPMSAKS
Test [7] in a line: mitochondrial membrane potential change in A549 cells, profiling panel, cell-based, JC-1 fluorescence, basal, 24 h, 100 nL (AID 1138).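 Note: A549 lung adenocarcinoma cells under basal conditions with no added stimulus; test concentration not given here.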 The settings on record: higher = more signal.
The subject of another test is Lefty1. Nature of the test: Lefty1 binders on small-molecule microarrays, primary screen, biochemical, small-molecule microarray, 635/667 nm fluorescence (AID 1139). The note with it: small-molecule microarray binding, fluorescence 635/667; higher = more signal.
The subject of test [8] is wheat germ agglutinin (Triticum aestivum), Alexa647-labelled. Put plainly: wheat germ agglutinin binders on compound microarrays, profiling panel, artefact control for SMM control-protein annotation, biochemical, small-molecule microarray, 635/667 nm fluorescence (AID 1140).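 Note: score merges 667 nm feature emission with signal to noise over triplicate slides.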 The note with it: WGA-A647 binding, 635 nm fluorescence, higher = more signal.
Test [9] deals with Luciferin 4-monooxygenase (Photinus pyralis) (UniProt P08659). Nature of the test: firefly luciferase enzyme inhibitors, primary screen, biochemical, luminescence, purified enzyme, 2006 set (AID 1141).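 Note: cell-free assay with purified firefly luciferase at 100 ng per well in PBS; test concentration not given here.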 The note with it: SteadyGlo luminescence, 30 min, higher = more signal, called active from +8 up or from −8 down.
Chain of Luciferin 4-monooxygenase (Photinus pyralis) (P08659 whole entry, looked up): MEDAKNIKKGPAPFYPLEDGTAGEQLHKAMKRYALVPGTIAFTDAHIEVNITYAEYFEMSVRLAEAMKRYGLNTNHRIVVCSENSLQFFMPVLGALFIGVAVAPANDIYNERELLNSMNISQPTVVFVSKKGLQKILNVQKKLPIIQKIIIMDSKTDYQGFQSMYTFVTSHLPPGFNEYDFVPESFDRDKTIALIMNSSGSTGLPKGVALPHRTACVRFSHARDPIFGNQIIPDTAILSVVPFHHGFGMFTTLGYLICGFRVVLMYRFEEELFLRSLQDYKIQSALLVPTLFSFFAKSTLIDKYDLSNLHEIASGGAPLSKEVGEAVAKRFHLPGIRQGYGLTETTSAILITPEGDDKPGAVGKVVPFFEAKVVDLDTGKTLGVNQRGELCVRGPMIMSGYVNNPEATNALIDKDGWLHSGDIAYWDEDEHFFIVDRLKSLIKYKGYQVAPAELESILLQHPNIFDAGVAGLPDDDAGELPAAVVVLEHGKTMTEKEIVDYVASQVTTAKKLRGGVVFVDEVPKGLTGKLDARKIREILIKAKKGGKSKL

Calls of active or inactive are those of the source.

Chain of Follistatin (Homo sapiens) (P19883 whole entry, looked up): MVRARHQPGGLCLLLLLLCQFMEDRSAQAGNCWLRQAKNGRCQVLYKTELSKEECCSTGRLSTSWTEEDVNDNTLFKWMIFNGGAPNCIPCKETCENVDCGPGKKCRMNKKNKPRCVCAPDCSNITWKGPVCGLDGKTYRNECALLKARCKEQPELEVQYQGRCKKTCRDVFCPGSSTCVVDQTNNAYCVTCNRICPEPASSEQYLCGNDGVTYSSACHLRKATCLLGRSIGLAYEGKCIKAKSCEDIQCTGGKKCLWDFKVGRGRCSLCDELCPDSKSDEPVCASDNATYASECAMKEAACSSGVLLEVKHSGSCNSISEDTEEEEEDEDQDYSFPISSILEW
Chain of Focal adhesion kinase 1 (Homo sapiens) (Q05397 whole entry, looked up): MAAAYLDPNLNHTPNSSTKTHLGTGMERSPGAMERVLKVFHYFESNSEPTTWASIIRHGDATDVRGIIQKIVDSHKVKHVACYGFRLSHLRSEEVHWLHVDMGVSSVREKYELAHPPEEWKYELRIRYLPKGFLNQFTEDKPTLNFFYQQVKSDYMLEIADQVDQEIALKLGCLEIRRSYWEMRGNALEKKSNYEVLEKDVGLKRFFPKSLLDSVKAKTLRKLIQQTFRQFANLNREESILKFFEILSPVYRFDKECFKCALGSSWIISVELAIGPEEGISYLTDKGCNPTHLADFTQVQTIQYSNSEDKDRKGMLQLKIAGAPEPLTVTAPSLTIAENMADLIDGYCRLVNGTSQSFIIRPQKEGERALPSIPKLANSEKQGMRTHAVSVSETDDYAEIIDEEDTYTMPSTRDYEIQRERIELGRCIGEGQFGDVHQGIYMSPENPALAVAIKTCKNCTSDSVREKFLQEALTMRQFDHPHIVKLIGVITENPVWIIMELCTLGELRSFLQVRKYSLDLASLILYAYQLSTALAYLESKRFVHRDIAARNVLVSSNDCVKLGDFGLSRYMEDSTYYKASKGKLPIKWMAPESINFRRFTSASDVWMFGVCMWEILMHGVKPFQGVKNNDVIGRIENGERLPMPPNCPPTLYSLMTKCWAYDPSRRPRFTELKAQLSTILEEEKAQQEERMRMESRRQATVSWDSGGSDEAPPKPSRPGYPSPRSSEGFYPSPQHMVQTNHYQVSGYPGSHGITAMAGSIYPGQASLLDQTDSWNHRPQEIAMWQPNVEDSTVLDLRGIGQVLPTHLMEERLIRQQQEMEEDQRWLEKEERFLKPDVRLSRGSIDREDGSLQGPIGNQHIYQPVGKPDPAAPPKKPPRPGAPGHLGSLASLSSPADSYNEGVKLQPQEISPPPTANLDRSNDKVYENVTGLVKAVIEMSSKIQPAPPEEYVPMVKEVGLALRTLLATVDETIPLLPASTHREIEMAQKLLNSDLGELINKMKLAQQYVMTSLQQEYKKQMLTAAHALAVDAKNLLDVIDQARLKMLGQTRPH

For the molecule `Cc1ccc(S[C@]2(C(=O)NCC(C)C)CC(=O)N(C(C)C)[C@@H]2c2ccc(CO)cc2I)cc1`, the composite z-score in test [1] is -1.38; in test [2] it was -0.807; in [3] it was -0.0038; in test [4] it was -0.942; in test [5], -0.888; in [6], 0.101. Moreover, the composite z-score is -1.16 in the test on Lefty1 and -0.353 in test [8]. The z-score was -0.294 in [7] and -0.965 (inactive) in test [9].
Consider `C=C[C@H](C)[C@@H](OC(=O)Nc1ccc(SC)cc1)c1ccc(OCCO)cc1`, for which the composite z-score in test [1] is 2.21; in test [2] it was 1.14; in test [3], 0.461; in [4], -1.15; in test [5], 0.629; in test [6] it was 0.2. The composite z-score in the test on Lefty1 is 0.265; in test [8] it was 0.827. The z-score in [7] is -1.8; in [9], -7.41 (inactive).
In the case of `CC(C)C[C@@H]1NC(=O)[C@@H]2C[C@H](C(=O)NCCCCCNC(=O)CS)[C@H](c3ccc(O)cc3)N2C1=O`, the composite z-score in test [1] was 2.52; in test [2], -0.0315; in [3], 0.322; in [4], 0.0178; in test [5] it was 0.815; in test [6], 1.24. In addition, the values for the composite z-score (in the test with Lefty1; in test [8]) were 0.627 and 0.263, respectively. Also, the values for the z-score in test [7] and in [9] were -0.976 and 0.448 (inactive), respectively.
As for `CC1C2C(CCCO)=CC(C3C(=O)N(C(N)=O)C(=O)C23)N1Cc1cccc(OC(F)(F)F)c1` (stereo not given), the composite z-score was found to be 0.632 in [1]; 1.11 in [2]; 0.314 in test [3]; 0.646 in test [4]; 0.0794 in [5]; 0.438 in test [6]. Moreover, the composite z-score stood at 0.216 with Lefty1 and 0.576 in test [8]. Further, the results for the z-score in test [7] and in test [9] were -0.341 and -0.0224 (inactive), respectively.
For `COC(=O)C(CC#Cc1ccc2c(c1)[C@]1(C(=O)N2)[C@H](c2ccccc2OCCO)N2[C@H](c3ccccc3)[C@H](c3ccccc3)OC(=O)[C@H]2[C@@H]1C(=O)N1CCN(c2ncccn2)CC1)C(=O)OC`, the composite z-score in test [1] stood at 1.48; in test [2], 1.22; in test [3], 0.13; in test [4], 0.927; in [5] it was 1.04; in test [6], 1. The composite z-score in the test with Lefty1 is 0.668; in test [8], 0.481. For the same molecule, the z-score in [7] was -1.46; in test [9] it was -0.186 (inactive).
For `O=C/C=C/c1ccc(-c2ccccc2)cc1`, the composite z-score was -0.221 in test [1]; -0.142 in test [2]; -0.164 in [3]; -0.964 in test [4]; 0.276 in test [5]; -0.377 in test [6]. Also, the composite z-score in the test on Lefty1 was -0.155; in test [8], -0.484. Moreover, the z-score in test [7] is 0.294; in [9], 0.0686 (inactive).
Regarding `COc1cc2c(cc1OC)CN(C(=O)[C@@H]1[C@H]3C(=O)O[C@H](c4ccccc4)[C@H](c4ccccc4)N3[C@H](c3ccc(O)cc3)[C@@]13C(=O)Nc1ccc(C#CC4=CCCCC4)cc13)CC2`, the composite z-score is 1.76 in test [1]; 1.19 in test [2]; 0.453 in test [3]; 0.863 in [4]; 1.08 in test [5]; 0.493 in test [6]. Moreover, the composite z-score amounted to 1.46 with Lefty1 and 1.06 in test [8]. Moreover, the values for the z-score in test [7] and in [9] were -0.637 and -1.33 (inactive), respectively.
Regarding `O=C1O[C@H](c2ccccc2)[C@H](c2ccccc2)N2[C@H]1[C@@H](C(=O)Nc1nc3ccccc3s1)[C@]1(C(=O)Nc3ccccc31)[C@H]2c1ccccc1OCCO`, the composite z-score in [1] stood at 1.71; in [2], 0.813; in test [3], 0.832; in test [4], 0.966; in [5] it was 0.453; in test [6] it was 0.64. The composite z-score stood at 0.0835 in the test with Lefty1 and 1.02 in [8]. The z-score in [7] is -1.84; in test [9], 0.389 (inactive).
`O=C1C2C=CC(C(O)C(c3ccccc3)c3ccccc3)N(Nc3ccccc3F)C2C(=O)N1c1ccccc1` (stereo not given): the composite z-score in [1] turned out to be 1.65; in test [2], 1.24; in [3] it was 0.22; in test [4], 0.97; in test [5], 1.2; in test [6] it was 0.158. For the same molecule, the composite z-score in the test on Lefty1 worked out at 0.667; in [8], 1.1. The z-score in [7] was -1.18; in test [9], 0.294 (inactive).
Regarding `COC(=O)[C@@]1(Cc2ccc(F)cc2)[C@H]2c3cc(C(=O)N4CCCC4)n(Cc4ccc(OC(F)(F)F)cc4)c3C[C@H]2CN1C(=O)c1ccccc1`, the composite z-score in [1] is -0.509; in test [2], 1.05; in test [3], 0.415; in test [4] it was -0.276; in [5], -0.752; in test [6] it was -0.685. For the same molecule, the results for the composite z-score (in the test on Lefty1; in test [8]) were -1.69 and 0.135, respectively. In addition, the results for the z-score in test [7] and in test [9] were 0.559 and 1.38 (inactive), respectively.
Turning to `O=C1O[C@H](c2ccccc2)[C@H](c2ccccc2)N2[C@H]1[C@@H](C(=O)N1CCN(c3ncccn3)CC1)[C@]1(C(=O)Nc3ccc(C#CC4(O)CCCCCC4)cc31)[C@H]2c1ccc(O)cc1`, the composite z-score in [1] was 1.75; in test [2], 1.2; in [3], 0.62; in [4], 0.902; in [5] it was 0.951; in test [6], 0.89. In addition, the composite z-score in the test on Lefty1 came out at 0.58; in test [8] it was 1.06. For the same molecule, the values for the z-score in [7] and in [9] were 1.36 and -1.63 (inactive), respectively.
In the case of `Cc1ccc(S(=O)(=O)N2[C@@H](c3ccccc3)C(C(=O)O)=C[C@H]2C(C)(C)C)cc1`, the composite z-score in [1] is 1.43; in test [2], 1.18; in test [3], 1.31; in test [4] it was 0.651; in test [5] it was 0.804; in test [6], -0.0977. Further, the results for the composite z-score (with Lefty1; in test [8]) were 0.576 and 1.31, respectively. The z-score is -1.04 in [7] and 1.19 (inactive) in [9].
As for `CN1C(=O)C2C=CC(C(O)COCc3ccccc3)N(Nc3ccc([N+](=O)[O-])cc3[N+](=O)[O-])C2C1=O` (stereo not given), the composite z-score is -1.08 in test [1]; 1.08 in test [2]; 0.903 in test [3]; -0.428 in [4]; -0.232 in [5]; 0.41 in [6]. The results for the composite z-score (in the test with Lefty1; in [8]) were -0.798 and 0.333, respectively. In addition, the values for the z-score in test [7] and in test [9] were 1.89 and -1.05 (inactive), respectively.
As to `CCCCCN1CC=CC23O[C@@H]4/C=C\CCCOC(=O)C4[C@H]2C(=O)N(CCCCCO)[C@@H]3C1=O` (stereo not given in full), the composite z-score in test [1] is 0.163; in [2] it was -0.766; in test [3], -0.565; in [4] it was -0.832; in test [5], -0.38; in test [6], -1.11. Further, the composite z-score in the test with Lefty1 is -0.0788; in test [8], -0.662. Also, the figures for the z-score in [7] and in test [9] were 0.27 and -3.1 (inactive), respectively.
As to `COc1cc(Cc2cc3c(c(-c4ccccc4)n2)[Si](C(C)C)(C(C)C)OC3)cc(OC)c1OC`, the composite z-score is -0.753 in test [1]; -1.33 in [2]; -0.517 in test [3]; 0.107 in test [4]; 0.0972 in [5]; 0.542 in [6]. The composite z-score in the test with Lefty1 was -0.194; in [8], 0.712. For the same molecule, the figures for the z-score in test [7] and in [9] were 0.489 and -0.111 (inactive), respectively.
With `[N-]=[N+]=NCc1ccccc1[C@H]1OC(c2ccc(OCCCO)cc2)=N[C@@]1(Cc1ccccc1N=[N+]=[N-])C(=O)O`, the composite z-score came to 2.02 in test [1]; 1.2 in test [2]; 1.03 in test [3]; 0.899 in [4]; 1.21 in test [5]; 0.134 in [6]. Also, the results for the composite z-score (in the test with Lefty1; in test [8]) were 0.0929 and 1.23, respectively. Moreover, the results for the z-score in test [7] and in test [9] were -0.0184 and -4.21 (inactive), respectively.
Regarding `CCCCN1CC=CC23O[C@@H]4C=CCCOC(=O)C4[C@H]2C(=O)N(CCO)[C@@H]3C1=O` (stereo not given in full), the composite z-score is -1.17 in [1]; -0.513 in test [2]; -0.634 in test [3]; 0.213 in test [4]; 0.407 in test [5]; 1.79 in test [6]. In addition, the composite z-score in the test with Lefty1 is -0.614; in test [8] it was -0.0481. Also, the results for the z-score in test [7] and in [9] were -0.9 and 0.421 (inactive), respectively.
